aSyn 5UTR act: Activators via SNCA 5'UTR binding, MLPCN; alpha-synuclein 5'UTR reporter, activators screen; activity score, % (tested at 7.5 µM), hits read low; hit rate 7.1% among 300,000; in the data active = activity score below about -60%
Numbers without * were called inactive. A selection follows.

SMILES	aSyn 5UTR act
NC(=NCCCCCCN=C(N)/N=C(\N)Nc1ccc(Cl)cc1)/N=C(\N)Nc1ccc(Cl)cc1	96
O=C(N/N=C/c1cc([N+](=O)[O-])ccc1O)c1cc(-c2ccccc2)nc2ccccc12	81
Cc1ccccc1NC(=O)c1ccc2c(c1)N(C)CCS2	-103*
COc1cccc(-c2nc(-c3ccc(C(=O)O)cc3)no2)c1	-96*
COc1ccsc1C(=O)Nc1ccc(F)cc1F	-69*
Cc1cccn2c(CN(C)CCC3CCCCO3)c(C(=O)N3CCCCC3)nc12 (stereo not drawn)	-69*
CC(=O)Nc1ccc2nc(-c3cccs3)[nH]c2c1	-110*
CCC(=O)c1cn(CC(=O)NCc2ccco2)c2ccccc12	-65*
CCOCCCNC(=O)C1CCN(Cc2ccc(OCc3ccccc3)c(OC)c2)CC1	-117*
O=C(c1cc2ccccc2o1)c1cccs1	-134*
O=[N+]([O-])c1cccc(/C=C/c2ccncc2)c1	-65*
COc1cc(C(=O)OCC#N)ccc1OCc1c(C)noc1C	-66*
COc1cccc(-c2nc(-c3ccc(NC(=O)c4cccs4)cc3)no2)c1	-154*
COCCNC(=S)NC(=O)c1ccc(C(C)(C)C)cc1	-91*
CS(=O)(=O)Nc1cccc(-c2cnc3ccccc3n2)c1	-153*
CC(C)c1ccc2nc3sc(C(=O)N4CCc5ccccc5C4)c(N)c3cc2c1	-62*
CCn1cc(Cl)c(C(=O)Nc2ccccc2C(N)=O)n1	-87*
Cc1cc(NC(=O)c2ccc3nc(C)sc3c2)no1	-123*
COc1ccc(/C=C2\SC(=O)N(CCNC(=O)C3CC4C=CC3C4)C2=O)cc1 (stereo not drawn)	-194*
O=C(NCCCc1ccccc1)c1ccccc1O	-140*
Fc1ccc(-n2nnc(-c3ncc[nH]3)n2)cc1	-126*
Cc1ccnc(NC(=O)Nc2ccc(F)cc2)c1	-86*
CC1CCCCN1C(=O)c1cc(-c2ccc3c(c2)OCO3)on1 (stereo not drawn)	-87*
Cc1cc(N(CCO)CCO)ccc1N=Nc1cc(F)ccc1F	-137*
O=C(NC1CCCCC1)C(c1cccnc1)N(C(=O)CCl)c1cccc(Cl)c1 (stereo not drawn)	-81*
SMILES	aSyn 5UTR act
CCNC(=O)NC(=O)C(C)Oc1ccc(Br)cc1Br (stereo not drawn)	-78*
CCN(C(=O)c1cccs1)c1nc(-c2ccc(OC)cc2)cs1	-130*
Cc1ccc(SCC(=O)N2CCc3ccccc32)cc1	-171*
CCC(=O)Nc1nc(-c2ccccc2)ns1	-211*
CC(C)(C)c1ccc(NC(=O)c2ccc(=O)[nH]n2)cc1	-102*
CCc1ccc(-c2csc(-c3c[nH]c4ccccc34)n2)cc1	-308*
O=C(c1cc2ccccc2oc1=O)N1CCOCC1	-124*
c1ccc(Sc2cccc3ccccc23)c(CNC2=NCCN2)c1	61
Cc1cc(C)n(-c2nncc(-c3ccccc3)n2)n1	-76*
COc1cccc(C(=O)O/N=C(\N)c2ccncc2)c1OC	-84*
Nc1nonc1-n1nnc(C(=O)N/N=C/c2ccc(OCc3ccc(F)cc3)cc2)c1COc1ccccc1	-122*
c1ccc2sc(Nc3nc4cc5c(cc4s3)OCO5)nc2c1	-264*
Cc1ccc(NC(=O)CSCc2ccc(F)cc2)cc1	-81*
C(=C\c1ccncc1)/c1ccccc1	-73*
COc1ccc(N2C(=O)c3ccccc3NC2c2ccc(OC)c(Cn3cc([N+](=O)[O-])cn3)c2)cc1 (stereo not drawn)	-87*
Cc1cc(/C=C2\SC(=S)NC2=O)c(C)n1-c1ccccc1	-163*
CN1CCN(CCOc2ccc(-c3ccccc3)cc2)CC1	-110*
S=c1nc2ccccc2c2nc(-c3ccccc3)[nH]n12	-64*
O=C(CSC1=NCCS1)N1CCc2ccccc21	-198*
COc1cc(-c2nnn(CC(=O)NC3CCS(=O)(=O)C3)n2)ccc1OCc1ccccc1 (stereo not drawn)	-126*
CC(=O)c1ccc(-c2ccc(C(=O)N3CCCc4ccccc43)o2)cc1	-66*
O=c1[nH]c(Nc2ccc(F)cc2)cc2ccccc12	-75*
O=C(NCc1ccccc1)C1CCN(S(=O)(=O)c2cc([N+](=O)[O-])ccc2Cl)CC1	-67*
COc1ccc(/C=N/NC(=O)c2cccs2)c2ccccc12	-62*
Cc1ccccc1-c1nc(-c2ccccn2)no1	95
SMILES	aSyn 5UTR act
c1ccc(-c2nc3ccccc3[nH]2)cc1	-138*
O=C(Nc1ccc2nc(-c3ccc(Br)o3)[nH]c2c1)c1cccs1	-112*
Cc1cn(-c2ccc(Br)cc2)[nH]c1=O	-79*
c1ccc(C2=NN(c3ccccc3)CC2)cc1	-157*
COC(=O)N/N=C\c1ccccc1OC/C=C/c1ccccc1	-123*
Cc1c(N=c2c(=O)c3ccccc3c2=O)c(=O)n(-c2ccccc2)n1C	-140*
Cn1nnnc1SCc1csc(Nc2ccccc2)n1	-109*
C/C(=N\Nc1ccc(Cl)c(C(=O)O)c1)c1ccc2c(c1)OCO2	-73*
CN(C)S(=O)(=O)c1cccc(NC(=O)c2ccc3c(c2)OCCO3)c1	-119*
Fc1ccccc1NC(=S)Nc1ccc(Br)cc1	-74*
CCCCc1nnc(NC(=O)c2oc3ccccc3c2C)s1	-96*
Cc1cc([N+](=O)[O-])ccc1-c1ccc(C2Nc3ccccc3C(=O)N2O)o1 (stereo not drawn)	83
O=C(CSc1ccccc1)NC1CCCCCC1	-82*
Cc1ccc(C(=O)Nc2cnc3ccccn3c2=O)cc1	-120*
O=C(COc1ccc(Oc2ccccc2)cc1)NCc1cn2ccccc2n1	62
N=C(N)c1ccc(OCCCCCOc2ccc(C(=N)N)cc2)cc1	67
CC(C)(C)c1ccc(-c2cc(C(=O)NNC(=O)Nc3ccccc3)c3ccccc3n2)cc1	-124*
CC(=O)c1cccc(Nc2nc(-c3cccc([N+](=O)[O-])c3)cs2)c1	-222*
COc1ccc(Nc2ncnc3c2oc2ccccc23)cc1	-160*
Cc1cccc(-n2ccnc2SCC(=O)Nc2nccs2)c1	-132*
CCCCNC(=O)c1cc2ccccc2s1	-108*
Cc1cnc(NC(=O)c2cc3c(s2)CCCC3)s1	65
Cc1cccc2sc(NNC(=O)c3cc(=O)c4ccccc4o3)nc12	-62*
C[n+]1c2n(c3ccccc31)N=C(c1cc(C(C)(C)C)c(O)c(C(C)(C)C)c1)CS2	68
Cc1cc(C)c(O)c(-c2cc(C(=O)Nc3cccnc3)[nH]n2)c1	-108*
SMILES	aSyn 5UTR act
O=C(CCl)NCCN1C(=O)S/C(=C\c2cccnc2)C1=O	-99*
O=C(CSCc1cccc(F)c1)NCc1ccccc1	-75*
Nc1ccccc1C(=O)/C=C/c1ccc2c(c1)OCO2	-340*
O=C(CN1CC(=O)Oc2ccccc21)NCc1ccco1	-97*
CN(C)/N=C/C=C1\CC/C(=C\c2ccc(Br)cc2)C1=O	-84*
COC(=O)c1ccc(C(=O)N=c2sccn2C)cc1	-148*
O=C(O)c1ccc(N/N=C/C=C/c2ccccc2[N+](=O)[O-])cc1	-127*
CCC(C)(C)C1CCC(=NNc2nc3ccccc3[nH]2)CC1 (stereo not drawn)	-69*
COc1ccc(-c2csc(N3CCC(c4ccccc4)C3)n2)cc1 (stereo not drawn)	-114*
O=C(Nc1nc2ccc(F)cc2s1)C1=NN(c2ccccc2)C(=O)CC1	-97*
CC(=O)Cn1nnc2sc3c(c2c1=O)CCC(C(C)(C)C)C3 (stereo not drawn)	-113*
Cc1cccc(C(=O)Nc2nnc(SCC(=O)NCc3ccco3)s2)c1	-101*

Compound activity deposited in PubChem by Broad Institute.
